Assay outcomes (PubChem)
This is a sample that favours compounds with a hit; in the whole collection about 6.7% have one here.
KB-3-1 tox – KB-3-1 parental cell cytotoxicity. Potency, µM (series often up to 46.1 µM), actives largely listed as cytotoxic. 400,000 tested, 1.4% active. KB-3-1 viability, CellTiter-Glo ATP luminescence, 72 h; also: nearly all actives have a fitted effect of over 60% in size
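72 h, 37 °C compound treatment of KB-3-1 parental cells; CellTiter-Glo added, 10 min, luminescence read. Data corrected against DMSO-only plates and normalized before curve fitting.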
MCF10A rerep – inducers of DNA re-replication in MCF 10A breast cells; AID 624296; 350,000 tested, 2.9% active; Potency, µM (series often up to 46.1 µM), actives largely listed as activators; MCF 10A DNA re-replication, Hoechst nuclear intensity, 48 h; also: nearly all actives have a fitted effect of over 50% in size
KB-V1 MDR tox – kills drug-selected multidrug resistant KB-V1 cells. KB-V1 MDR cells viability, CellTiter-Glo, 72 h. Potency, µM (highest dose often 46.1 µM), usual class: cytotoxic. 400,000 tested, 3.4% active. AID 1347076; also: nearly all actives have a fitted effect of over 60% in size
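Readout: CellTiter-Glo luminescence, 10 min after addition. Cells: KB-V1 MDR subline, 72 h at 37 degrees C with compound. Analysis: corrected, normalized data fitted to concentration-effect curves.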
SW480 rerep – DNA re-replication induction in SW480 cells; Potency, µM (titrated, usually from 46.1 µM), actives largely listed as activators; AID 624297; SW480 DNA re-replication, Hoechst DNA content imaging, 48 h; 340,000 tested, 1.8% active; also: nearly all actives have a fitted effect of over 55% in size
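Compounds, transferred as 23 nL by pin tool, were incubated with cells for 48 hr; DNA content per nucleus was then quantified by Hoechst staining and fluorescence plate imaging.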
PINK1 modulator – modulators of PINK1 expression; PINK1 immunofluorescence, high-content cytometry, 24 h; Potency, µM (series often up to 76.6 µM), most hits filed as activators; 410,000 tested, 0.2% active; AID 624263; active = well fitted activation curve with a large enough effect; inconclusive = small, poorly fitted or top-dose-only effect; cell line not stated here; also: nearly all actives have a fitted effect of over 65% in size
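Measures PINK1 amount and localization on or inside mitochondria by immunofluorescence. Stable cells get compounds at 5 concentrations for 24 hours before fixation and staining; CCCP controls included.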
Numbers stand for hits; n = inactive; u = inconclusive; x = no result given; ! = not active in a repeat; [ ] = dose if it differs, or a comment. Unless noted, calls follow the shape of the dose curve; as a rule, active = well fitted curve in the direction sought with a large enough effect; inconclusive = small, poorly fitted or top-dose-only effect, or another doubt; inactive = no such curve, though single readings can be large; an effect the other way counts as inactive or inconclusive.

SMILES | KB-3-1 tox | MCF10A rerep | KB-V1 MDR tox | SW480 rerep | PINK1 modulator
C=CCc1cc(Cl)ccc1OC(=O)Nc1cccc(Cl)c1 | n | u | n | u | n
Cn1c(C(=O)N2CCCC(C(=O)NCCCc3ccccc3)C2)cc2sccc21 (configuration not stated) | n | n | 21µM | n | n
CCC/C(C#Cc1ccsc1)=C1/c2ccccc2C(=O)N1c1ccccc1 | n | 23µM | u | u | n
Cc1c(NC(=O)c2cc(-n3cnnc3)ccc2Cl)cccc1-c1nc2ccccc2o1 | n | n | n | n | n
CCOC(=O)[C@]12CCC=C1N(Cc1ccc(Cl)cc1Cl)C(=O)[C@H](CC(=O)NCc1cccc(C(F)(F)F)c1)C2 | u | x | 21µM | x | n
CSc1nnc2c(n1)[nH]c1c(C)cccc12 | n | n | n | n | n
O=c1[nH]c(=O)n([C@@H]2O[C@H](CO)[C@@H](O)[C@H]2O)cc1F | u | x | u | x | n
O=C(c1cc(COc2ccc(F)cc2F)on1)N1CCN(C2CCCC2)C(=O)C1 | n | n | 5.17µM | n | n
CNC(=S)N(C)/N=C1/C(=O)N(Cc2c(Cl)cccc2Cl)c2ccccc21 | n | 18µM | u | u | n
O=C(NCC[C@H]1CC[C@@H](NC(=O)C2CCC2)[C@@H](CO)O1)c1cc(Cl)cc(Cl)c1 | n | x | n | x | x
Cc1occc1-c1nnc(SCC(=O)Nc2ccc(F)cc2)n1Cc1ccccc1 | u | u | 8.2µM | n | n
Cc1ccc(C#N)c(SCC(=O)Nc2nccs2)n1 | n | u | n | 16µM | n
CCN1C(=O)/C(=C\N2CCN(c3ccc(F)cc3)CC2)SC1=S | n | n | 2.59µM | n | n
COc1ccc(-n2nnnc2-c2ccccc2)cc1 | 6.51µM | n | 9.2µM | n | n
O=S1(=O)CC(N2CC=CC2)CN1C1CCCCC1 (configuration not stated) | n | x | n | x | n
Cn1nc(C(=O)Nc2cccc(C(F)(F)F)c2)c2ccccc2c1=O | n | n | 8.2µM | n | n
COCCn1c(=S)[nH]c2cc(C(=O)N3CCN(c4ccccc4OC)CC3)ccc2c1=O | n | n | 15µM | n | n
O=C(O)COc1cnc2ccccc2n1 | n | n | u | n | n
COc1cc(CN(C(=O)COc2ccc(C)c(C)c2)c2ccccn2)cc(OC)c1OC | x | x | x | x | n
NC1=NC(=O)/C(=C/c2ccc(-c3ccc(S(N)(=O)=O)cc3)o2)S1 | n | n | n | n | 31.6µM
COc1ccc(/C=N/NC(=O)c2cc(-c3ccc4c(c3)OCO4)n[nH]2)cc1OC | n | n | n | n | n
O=C(O)c1ccc(COc2ccccc2/C=C2\NC(=O)N(Cc3ccccc3)C2=O)cc1 | n | n | n | u | n
CCCn1nc(C(=O)NC2CCCc3ccccc32)c2ccccc2c1=O (configuration not stated) | n | n | 23.1µM | n | n
CCOC(=O)CNC(=O)Cn1nc(N2CCN(c3ccccc3)CC2)ccc1=O | n | x | n | x | n
COc1cccc2sc(Nc3nnc(-c4ccc(F)cc4)o3)nc12 | n | 25.9µM | n | u | n
SMILES | KB-3-1 tox | MCF10A rerep | KB-V1 MDR tox | SW480 rerep | PINK1 modulator
COc1ccc(CCNCC(O)COc2cccc(Br)c2)cc1 (configuration not stated) | n | u | n | u | n
O=C(C[C@H]1C[C@H](C(=O)N2CCCCC2)[C@@]2(CCc3ccccc3)c3[nH]c4ccc(Cl)cc4c3CCN2C1=O)NCc1cccc(C(F)(F)F)c1 | n | n | n | n | n
Cc1cc(C)c2c(c1)/C(=N/NS(=O)(=O)c1ccccc1)CCC2 | n | u | n | n | n
CC(=O)c1ccc(OCCCC(=O)Nc2cccc(-c3nn[nH]n3)c2)cc1 | n | n | n | n | n
Cc1cc(C)c(NC(=O)c2c(C)nn(-c3ccc(F)cc3)c2-n2cccc2)c(C)c1 | u | x | n | x | n
N/C(=N\OC(=O)c1ccccc1)C(C(=O)NOC(=O)c1ccccc1)C1CCCCC1 (configuration not stated) | 23µM | u | u | u | n
COc1cc(CCC(=O)OCC(=O)NCCc2ccc(S(N)(=O)=O)cc2)cc(OC)c1OC | n | n | n | n | n
Cc1cc(C(=O)CSc2nc3ccc(Cl)cc3[nH]2)c(C)n1C | n | n | 20.6µM | n | n
CCC(C(=O)NC1CCCC1)N(Cc1ccco1)C(=O)Cn1nnc(-c2ccc(C)cc2)n1 (configuration not stated) | n | n | n | n | n
Cc1ccc(Oc2ccc(S(=O)(=O)N3CCOCC3)cc2C(N)=O)c(-n2nc3ccccc3n2)c1 | 6.5µM | 4.6µM | 18µM | 5.2µM | n
COc1ccc(-c2ccccc2)cc1NCc1ccc(OC)c(OC)c1 | n | n | 16µM | n | n
Cc1cc(CN2CCN(CC(=O)Nc3cc(C(F)(F)F)ccc3-n3cncn3)CC2)no1 | n | n | 23.1µM | n | n
COC(=O)c1cc(NC(=S)NCc2ccc(Cl)cc2)cc(C(=O)OC)c1 | n | u | n | n | u
Cc1ccc(/C=C/c2ccc(=O)n(Cc3ccccc3Cl)n2)cc1 | u | u | 20.6µM | n | n
O=C(NCCCC(=O)N1CCCCC1)c1ccc(Cl)cc1 | n | n | n | n | n
Cc1[nH]c(-c2ccc(F)cc2)cc1C(=O)N1CCN(c2cccc(Cl)c2)CC1 | n | 9.2µM | u | u | n
C/C(=N\Nc1cc(N2CCCCC2)nc(C)n1)c1ccc(Br)cc1 | u | 12µM | u | u | n
COc1cccc(NC(=S)/C(=C(\[O-])c2cc(C)n(-c3ccccc3F)c2C)[n+]2ccc(N(C)C)cc2)c1 | u | u | n | u | 16µM
C[C@H](NC(=O)c1[nH]cnc1C(=O)Nc1ccccc1)c1ccccc1 | u | u | n | n[9.22 µM] | n
Cc1c(C(=O)C(=O)N2CCN(C)CC2)c2ccccc2n1C | n | n | n | n | n
CCOc1ccccc1CNCc1c(C(=O)O)c(C)n(Cc2ccc(Cl)cc2)c1C | n | x | n | x | n
CCOc1ccc(NS(=O)(=O)c2ccc(NS(=O)(=O)c3ccc(SC)cc3)cc2)cc1 | n | u | 23µM | n | n
O=C(Nc1ccncc1)c1ccc(Cl)c(S(=O)(=O)N2CCCCC2)c1 | u | 13µM | u | n | n
COc1ccc(OC)c(S(=O)(=O)N2CCCCC2C(=O)N2CCN(c3ccccn3)CC2)c1 (configuration not stated) | n | n | 9.2µM | u | n
COc1ccc(-c2nnc(SCC(=O)Nc3nc4ccccc4s3)n2C)cc1 | n | n | n | n | n
O=C(COC(=O)C1CC2C=CC1C2)Nc1c(Br)cc([N+](=O)[O-])cc1Br (configuration not stated) | x | n | x | n | n
CCOC(=O)c1ccc(NC(=O)CC2C(=O)N(c3ccc(C)cc3)C(=O)N2C2CCCC2)cc1 (configuration not stated) | x | x | x | x | n
CC1(C)Cc2c(sc(NC(=O)c3ccco3)c2C#N)C(C)(C)N1 | n | n | 18µM | n | n
